Key:
Assay in all cases: DAPPL (digital affinity profiling via proximity ligation, sequencing); 10 mM Tris-HCl pH 7.5, 50 mM NaCl, 1 mM DTT, 4% glycerol, room temperature, 30 min; GST-TFs on glutathione beads, 16-mer random dsDNA library, 0.1% formaldehyde crosslink after washing; high values mean tight binding
Details in all cases: protein: recombinant; tags: N-terminal GST; dsDNA, one strand shown
FLI1 = target: T1, FLI1 (Homo sapiens, UniProt Q01543 1-452)
T1 sequence: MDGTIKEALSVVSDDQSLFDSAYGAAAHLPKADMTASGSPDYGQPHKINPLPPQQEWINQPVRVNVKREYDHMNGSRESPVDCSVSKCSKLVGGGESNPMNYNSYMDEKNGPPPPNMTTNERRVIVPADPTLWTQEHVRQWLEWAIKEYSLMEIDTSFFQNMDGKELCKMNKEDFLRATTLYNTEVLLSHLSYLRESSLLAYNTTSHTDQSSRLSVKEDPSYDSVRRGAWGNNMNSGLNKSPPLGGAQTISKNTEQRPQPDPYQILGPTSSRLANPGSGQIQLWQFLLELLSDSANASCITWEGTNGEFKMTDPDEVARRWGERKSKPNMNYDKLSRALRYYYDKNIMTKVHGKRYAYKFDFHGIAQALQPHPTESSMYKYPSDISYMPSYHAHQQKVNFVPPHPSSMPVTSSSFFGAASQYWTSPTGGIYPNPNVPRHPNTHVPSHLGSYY
Method in brief: (§1)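 Sequencing on an Illumina NextSeq500 followed washing, crosslinking with 0.1% formaldehyde, proximity ligation (BsaI/T4 ligase, 1 h, 37 °C) and PCR amplification of pools that had been incubated for 30 min at room temperature with 200 nmole of a random double-stranded 16-mer DNA library in Tris/NaCl/DTT/glycerol buffer. Each pool held DNA-barcoded human transcription factors, expressed in yeast as GST fusions and captured on glutathione beads, plus a tag-only sample. Binding signal is a hexamer's read frequency for a factor divided by its frequency in the tag-only sample.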

ELK1 = target: T2, ELK1 (Homo sapiens, UniProt P19419 1-428)
T2 sequence: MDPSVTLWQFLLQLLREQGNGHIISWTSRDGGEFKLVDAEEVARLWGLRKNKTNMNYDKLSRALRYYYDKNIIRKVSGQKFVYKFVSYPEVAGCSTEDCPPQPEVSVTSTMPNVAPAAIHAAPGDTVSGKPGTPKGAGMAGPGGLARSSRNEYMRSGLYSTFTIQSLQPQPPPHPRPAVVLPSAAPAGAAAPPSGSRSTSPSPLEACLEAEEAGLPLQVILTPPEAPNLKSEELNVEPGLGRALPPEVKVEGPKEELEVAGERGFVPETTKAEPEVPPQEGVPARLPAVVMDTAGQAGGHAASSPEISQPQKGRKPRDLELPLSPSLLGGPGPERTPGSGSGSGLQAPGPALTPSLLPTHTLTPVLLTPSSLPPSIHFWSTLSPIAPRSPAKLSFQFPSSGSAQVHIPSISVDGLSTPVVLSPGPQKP
Method in brief: as §1

GABPA = target: T3, GABPA (Homo sapiens, UniProt Q06546 1-454)
T3 sequence: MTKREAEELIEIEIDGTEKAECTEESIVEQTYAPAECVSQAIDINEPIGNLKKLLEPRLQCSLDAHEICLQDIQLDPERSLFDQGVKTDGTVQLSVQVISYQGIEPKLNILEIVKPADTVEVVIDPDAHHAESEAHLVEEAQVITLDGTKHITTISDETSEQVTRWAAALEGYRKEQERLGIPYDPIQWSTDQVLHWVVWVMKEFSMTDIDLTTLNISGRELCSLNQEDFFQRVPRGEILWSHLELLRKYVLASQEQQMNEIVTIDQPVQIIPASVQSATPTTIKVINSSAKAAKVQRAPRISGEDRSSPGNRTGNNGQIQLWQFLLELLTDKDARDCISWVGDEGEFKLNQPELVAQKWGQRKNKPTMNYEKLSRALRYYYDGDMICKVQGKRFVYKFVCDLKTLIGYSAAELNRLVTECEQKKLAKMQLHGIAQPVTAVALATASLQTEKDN
Method in brief: as §1

ERG = target: T4, ERG (Homo sapiens, UniProt P11308 1-479)
T4 sequence: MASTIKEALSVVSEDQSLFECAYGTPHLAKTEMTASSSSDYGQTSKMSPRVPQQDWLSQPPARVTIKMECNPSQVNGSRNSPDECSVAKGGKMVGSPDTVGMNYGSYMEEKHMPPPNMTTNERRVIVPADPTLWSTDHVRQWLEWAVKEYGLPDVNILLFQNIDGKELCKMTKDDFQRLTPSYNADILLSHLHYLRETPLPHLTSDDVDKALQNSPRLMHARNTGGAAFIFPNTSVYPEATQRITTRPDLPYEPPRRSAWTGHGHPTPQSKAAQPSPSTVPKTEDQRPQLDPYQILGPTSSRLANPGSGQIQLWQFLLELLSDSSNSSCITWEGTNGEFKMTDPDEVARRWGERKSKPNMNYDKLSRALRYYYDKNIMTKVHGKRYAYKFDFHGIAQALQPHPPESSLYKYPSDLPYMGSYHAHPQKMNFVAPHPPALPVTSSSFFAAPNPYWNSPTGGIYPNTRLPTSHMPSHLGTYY
Method in brief: as §1

ELF1 = ELF1 (Homo sapiens, UniProt P32519 1-619)
Sequence of ELF1 (P32519 whole entry): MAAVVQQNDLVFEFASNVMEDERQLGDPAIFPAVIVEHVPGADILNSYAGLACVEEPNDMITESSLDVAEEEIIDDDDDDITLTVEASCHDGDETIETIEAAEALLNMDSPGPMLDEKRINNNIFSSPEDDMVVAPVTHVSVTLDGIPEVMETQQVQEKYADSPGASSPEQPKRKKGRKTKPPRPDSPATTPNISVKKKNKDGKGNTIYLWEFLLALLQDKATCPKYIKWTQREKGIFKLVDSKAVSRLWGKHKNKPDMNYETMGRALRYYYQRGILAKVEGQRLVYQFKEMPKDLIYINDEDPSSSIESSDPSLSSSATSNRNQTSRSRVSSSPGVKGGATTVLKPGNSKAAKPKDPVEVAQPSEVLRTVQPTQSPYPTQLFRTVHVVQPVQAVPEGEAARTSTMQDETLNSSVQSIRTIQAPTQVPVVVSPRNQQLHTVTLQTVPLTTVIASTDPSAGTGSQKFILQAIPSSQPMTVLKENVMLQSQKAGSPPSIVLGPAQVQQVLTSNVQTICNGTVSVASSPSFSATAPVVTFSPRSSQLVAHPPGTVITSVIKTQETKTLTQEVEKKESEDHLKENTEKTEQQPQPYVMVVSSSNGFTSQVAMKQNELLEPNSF
Method in brief: as §1

EHF = target: T5, EHF (Homo sapiens, UniProt Q9NZC4 1-300)
T5 sequence: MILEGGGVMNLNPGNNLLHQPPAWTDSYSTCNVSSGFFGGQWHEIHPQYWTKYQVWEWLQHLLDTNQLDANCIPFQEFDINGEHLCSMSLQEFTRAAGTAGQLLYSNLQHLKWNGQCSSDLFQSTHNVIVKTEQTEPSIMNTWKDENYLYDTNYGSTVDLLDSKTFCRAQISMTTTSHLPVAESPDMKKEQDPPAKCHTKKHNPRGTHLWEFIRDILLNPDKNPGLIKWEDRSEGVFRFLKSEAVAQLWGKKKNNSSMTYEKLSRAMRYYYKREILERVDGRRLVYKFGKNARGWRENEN
Method in brief: as §1

SPI1 = SPI1 (Homo sapiens, UniProt P17947 1-270)
Method in brief: as §1

SPIB = SPIB (Homo sapiens, UniProt Q01892 1-262)
Sequence of SPIB (Q01892 whole entry): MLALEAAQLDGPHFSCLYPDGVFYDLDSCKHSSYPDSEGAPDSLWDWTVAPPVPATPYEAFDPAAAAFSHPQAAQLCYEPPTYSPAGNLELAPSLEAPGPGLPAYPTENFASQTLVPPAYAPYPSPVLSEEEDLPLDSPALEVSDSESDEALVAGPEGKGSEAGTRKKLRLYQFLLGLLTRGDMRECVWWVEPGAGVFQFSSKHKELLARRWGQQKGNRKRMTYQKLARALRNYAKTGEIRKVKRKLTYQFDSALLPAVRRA
Method in brief: as §1

ELK3 = target: T6, ELK3 (Homo sapiens, UniProt P41970 1-407)
T6 sequence: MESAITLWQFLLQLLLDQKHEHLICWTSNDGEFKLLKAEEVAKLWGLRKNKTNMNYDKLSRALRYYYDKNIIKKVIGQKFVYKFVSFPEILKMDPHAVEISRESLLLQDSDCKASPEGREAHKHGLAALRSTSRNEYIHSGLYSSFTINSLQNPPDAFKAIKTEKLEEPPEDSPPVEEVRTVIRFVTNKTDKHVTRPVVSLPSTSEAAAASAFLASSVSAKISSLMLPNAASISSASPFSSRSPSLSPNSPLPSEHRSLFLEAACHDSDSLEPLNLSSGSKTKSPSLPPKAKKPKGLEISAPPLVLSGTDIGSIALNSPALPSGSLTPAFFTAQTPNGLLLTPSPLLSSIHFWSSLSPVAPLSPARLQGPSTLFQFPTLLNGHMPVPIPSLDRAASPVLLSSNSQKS
Method in brief: as §1

FEV = target: T7, FEV (Homo sapiens, UniProt Q99581 1-238)
T7 sequence: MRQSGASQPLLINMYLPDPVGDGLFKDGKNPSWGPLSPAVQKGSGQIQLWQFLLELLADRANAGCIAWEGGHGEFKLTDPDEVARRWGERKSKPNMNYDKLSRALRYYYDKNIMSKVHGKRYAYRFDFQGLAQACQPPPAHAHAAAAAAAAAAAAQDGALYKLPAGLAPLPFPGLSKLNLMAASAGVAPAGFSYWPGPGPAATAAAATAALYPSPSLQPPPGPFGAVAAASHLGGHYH
Method in brief: as §1

ETV5 = ETV5 (Homo sapiens, UniProt P41161 1-510)
Sequence of ETV5 (P41161 whole entry): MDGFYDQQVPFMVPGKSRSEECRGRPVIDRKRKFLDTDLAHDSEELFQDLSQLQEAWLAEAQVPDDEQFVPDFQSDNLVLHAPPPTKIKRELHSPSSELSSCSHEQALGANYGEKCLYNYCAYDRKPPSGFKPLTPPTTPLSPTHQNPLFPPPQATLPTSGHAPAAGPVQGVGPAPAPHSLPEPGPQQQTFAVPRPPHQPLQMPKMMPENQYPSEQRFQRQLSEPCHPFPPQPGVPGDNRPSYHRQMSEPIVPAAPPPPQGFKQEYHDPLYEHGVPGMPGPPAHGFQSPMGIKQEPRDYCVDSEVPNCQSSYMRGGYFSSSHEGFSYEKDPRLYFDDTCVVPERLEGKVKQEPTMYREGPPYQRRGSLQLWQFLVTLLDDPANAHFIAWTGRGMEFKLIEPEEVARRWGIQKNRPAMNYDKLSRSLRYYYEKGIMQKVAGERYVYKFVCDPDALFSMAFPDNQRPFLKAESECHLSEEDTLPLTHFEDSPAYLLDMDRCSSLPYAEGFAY
Method in brief: as §1

SPIC = target: T8, SPIC (Homo sapiens, UniProt Q8N5J4 1-248)
T8 sequence: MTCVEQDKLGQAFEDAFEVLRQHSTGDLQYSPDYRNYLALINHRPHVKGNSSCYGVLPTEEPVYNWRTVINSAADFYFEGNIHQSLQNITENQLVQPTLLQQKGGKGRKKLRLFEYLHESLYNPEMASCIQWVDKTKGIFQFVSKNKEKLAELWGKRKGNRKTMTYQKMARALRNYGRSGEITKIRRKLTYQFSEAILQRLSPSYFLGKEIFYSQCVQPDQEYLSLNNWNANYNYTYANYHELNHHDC
Method in brief: as §1

ELF4 = ELF4 (Homo sapiens, UniProt Q99607 1-663)
Sequence of ELF4 (Q99607 whole entry): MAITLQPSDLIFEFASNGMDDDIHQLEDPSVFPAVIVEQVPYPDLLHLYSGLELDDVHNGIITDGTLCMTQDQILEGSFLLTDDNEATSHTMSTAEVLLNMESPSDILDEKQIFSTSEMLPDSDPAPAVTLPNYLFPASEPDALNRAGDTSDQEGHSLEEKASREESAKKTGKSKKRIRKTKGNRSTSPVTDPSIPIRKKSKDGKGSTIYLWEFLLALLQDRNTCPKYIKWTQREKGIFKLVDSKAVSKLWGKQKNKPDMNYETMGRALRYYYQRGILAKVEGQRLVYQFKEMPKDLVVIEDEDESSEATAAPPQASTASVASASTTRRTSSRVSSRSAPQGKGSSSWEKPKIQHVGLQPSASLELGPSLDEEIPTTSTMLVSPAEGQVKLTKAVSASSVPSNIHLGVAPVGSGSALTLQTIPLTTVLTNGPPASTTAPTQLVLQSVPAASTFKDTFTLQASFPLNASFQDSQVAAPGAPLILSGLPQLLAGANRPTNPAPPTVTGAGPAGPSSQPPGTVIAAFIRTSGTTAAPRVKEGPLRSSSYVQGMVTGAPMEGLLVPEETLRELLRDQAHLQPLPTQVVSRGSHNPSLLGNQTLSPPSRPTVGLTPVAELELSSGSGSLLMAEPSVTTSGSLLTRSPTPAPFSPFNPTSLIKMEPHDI
Method in brief: as §1

ELK4 = target: T9, ELK4 (Homo sapiens, UniProt P28324-2 1-405)
T9 sequence: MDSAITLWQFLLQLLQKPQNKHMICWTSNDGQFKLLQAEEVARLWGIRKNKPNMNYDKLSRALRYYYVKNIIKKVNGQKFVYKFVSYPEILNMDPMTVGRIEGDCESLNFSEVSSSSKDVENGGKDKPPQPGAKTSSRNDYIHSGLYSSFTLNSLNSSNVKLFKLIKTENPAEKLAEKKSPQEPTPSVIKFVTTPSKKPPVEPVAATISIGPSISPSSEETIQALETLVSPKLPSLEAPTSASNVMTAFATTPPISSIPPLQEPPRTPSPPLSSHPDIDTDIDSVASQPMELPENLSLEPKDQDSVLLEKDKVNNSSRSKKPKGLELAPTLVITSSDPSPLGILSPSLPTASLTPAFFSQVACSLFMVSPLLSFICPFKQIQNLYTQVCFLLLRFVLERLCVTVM
Method in brief: as §1

ETV2 = target: T10, ETV2 (Homo sapiens, UniProt O00321 1-342)
T10 sequence: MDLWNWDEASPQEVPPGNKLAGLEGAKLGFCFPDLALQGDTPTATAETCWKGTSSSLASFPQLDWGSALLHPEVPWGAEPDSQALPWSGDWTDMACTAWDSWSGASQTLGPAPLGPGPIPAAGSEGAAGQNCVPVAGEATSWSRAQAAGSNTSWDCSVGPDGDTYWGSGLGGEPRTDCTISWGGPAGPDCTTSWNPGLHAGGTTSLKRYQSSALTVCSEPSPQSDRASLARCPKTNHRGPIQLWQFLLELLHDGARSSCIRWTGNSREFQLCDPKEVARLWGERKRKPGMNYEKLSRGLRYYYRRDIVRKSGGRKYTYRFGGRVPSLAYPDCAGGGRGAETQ
Method in brief: as §1

ELF3 = target: T11, ELF3 (Homo sapiens, UniProt P78545 1-371)
T11 sequence: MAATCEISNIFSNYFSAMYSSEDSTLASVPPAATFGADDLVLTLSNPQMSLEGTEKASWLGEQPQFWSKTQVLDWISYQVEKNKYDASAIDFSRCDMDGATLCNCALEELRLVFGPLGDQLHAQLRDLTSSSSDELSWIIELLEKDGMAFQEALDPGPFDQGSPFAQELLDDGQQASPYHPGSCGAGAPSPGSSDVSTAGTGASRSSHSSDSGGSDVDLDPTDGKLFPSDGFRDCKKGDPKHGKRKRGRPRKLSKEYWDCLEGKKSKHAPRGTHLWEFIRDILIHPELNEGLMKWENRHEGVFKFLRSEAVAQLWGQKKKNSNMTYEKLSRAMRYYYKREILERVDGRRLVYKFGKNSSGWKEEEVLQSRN
Method in brief: as §1

ETV1 = ETV1 (Homo sapiens, UniProt P50549 1-477)
Sequence of ETV1 (P50549 whole entry): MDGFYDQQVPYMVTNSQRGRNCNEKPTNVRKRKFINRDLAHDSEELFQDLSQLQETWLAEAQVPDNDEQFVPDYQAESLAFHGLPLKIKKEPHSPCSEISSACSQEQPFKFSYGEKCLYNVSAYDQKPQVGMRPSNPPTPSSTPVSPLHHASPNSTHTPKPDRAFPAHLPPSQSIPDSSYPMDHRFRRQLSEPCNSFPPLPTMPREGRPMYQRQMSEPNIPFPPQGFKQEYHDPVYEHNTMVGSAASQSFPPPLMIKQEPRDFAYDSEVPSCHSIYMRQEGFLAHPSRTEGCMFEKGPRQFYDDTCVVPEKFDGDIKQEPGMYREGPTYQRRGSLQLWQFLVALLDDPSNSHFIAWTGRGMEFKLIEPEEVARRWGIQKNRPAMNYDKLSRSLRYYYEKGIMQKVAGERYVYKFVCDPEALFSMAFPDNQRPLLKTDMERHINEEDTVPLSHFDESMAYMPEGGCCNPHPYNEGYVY
Method in brief: as §1

Sequence | binding signal (FLI1) | binding signal (ELK1) | binding signal (GABPA) | binding signal (ERG) | binding signal (ELF1) | binding signal (EHF) | binding signal (SPI1) | binding signal (SPIB) | binding signal (ELK3) | binding signal (FEV) | binding signal (ETV5) | binding signal (SPIC) | binding signal (ELF4) | binding signal (ELK4) | binding signal (ETV2) | binding signal (ELF3) | binding signal (ETV1)
CACCCT | 1.21 fold enrichment (6-mer frequency, TF over GST control) | 1.26 fold enrichment (6-mer frequency, TF over GST control) | 1.18 fold enrichment (6-mer frequency, TF over GST control) | 1.16 fold enrichment (6-mer frequency, TF over GST control) | 1.16 fold enrichment (6-mer frequency, TF over GST control) | 1.02 fold enrichment (6-mer frequency, TF over GST control) | 1.07 fold enrichment (6-mer frequency, TF over GST control) | 1.16 fold enrichment (6-mer frequency, TF over GST control) | 1.14 fold enrichment (6-mer frequency, TF over GST control) | 1.15 fold enrichment (6-mer frequency, TF over GST control) | 1.19 fold enrichment (6-mer frequency, TF over GST control) | 1.13 fold enrichment (6-mer frequency, TF over GST control) | 1.24 fold enrichment (6-mer frequency, TF over GST control) | 1.07 fold enrichment (6-mer frequency, TF over GST control) | 1.26 fold enrichment (6-mer frequency, TF over GST control) | 1.08 fold enrichment (6-mer frequency, TF over GST control) | 1.24 fold enrichment (6-mer frequency, TF over GST control)
TTCAGT | 1.07 fold enrichment (6-mer frequency, TF over GST control) | 1.04 fold enrichment (6-mer frequency, TF over GST control) | 1.06 fold enrichment (6-mer frequency, TF over GST control) | 1.03 fold enrichment (6-mer frequency, TF over GST control) | 1.09 fold enrichment (6-mer frequency, TF over GST control) | 1.04 fold enrichment (6-mer frequency, TF over GST control) | 1.11 fold enrichment (6-mer frequency, TF over GST control) | 1 fold enrichment (6-mer frequency, TF over GST control) | 1.02 fold enrichment (6-mer frequency, TF over GST control) | 1.01 fold enrichment (6-mer frequency, TF over GST control) | 1.05 fold enrichment (6-mer frequency, TF over GST control) | 1.11 fold enrichment (6-mer frequency, TF over GST control) | 1.11 fold enrichment (6-mer frequency, TF over GST control) | 1.1 fold enrichment (6-mer frequency, TF over GST control) | 1.08 fold enrichment (6-mer frequency, TF over GST control) | 1.08 fold enrichment (6-mer frequency, TF over GST control) | 1.07 fold enrichment (6-mer frequency, TF over GST control)
GTATAC | 1.28 fold enrichment (6-mer frequency, TF over GST control) | 1.3 fold enrichment (6-mer frequency, TF over GST control) | 1.32 fold enrichment (6-mer frequency, TF over GST control) | 1.24 fold enrichment (6-mer frequency, TF over GST control) | 1.18 fold enrichment (6-mer frequency, TF over GST control) | 1.22 fold enrichment (6-mer frequency, TF over GST control) | 1.18 fold enrichment (6-mer frequency, TF over GST control) | 1.27 fold enrichment (6-mer frequency, TF over GST control) | 1.28 fold enrichment (6-mer frequency, TF over GST control) | 1.2 fold enrichment (6-mer frequency, TF over GST control) | 1.24 fold enrichment (6-mer frequency, TF over GST control) | 1.2 fold enrichment (6-mer frequency, TF over GST control) | 1.3 fold enrichment (6-mer frequency, TF over GST control) | 1.29 fold enrichment (6-mer frequency, TF over GST control) | 1.1 fold enrichment (6-mer frequency, TF over GST control) | 1.18 fold enrichment (6-mer frequency, TF over GST control) | 1.31 fold enrichment (6-mer frequency, TF over GST control)

— publication PMC7862700, “An all-to-all approach to the identification of sequence-specific readers for epigenetic DNA modifications on cytosine”
